# Laboratory results as given in PubChem BioAssay AID602289 (National Center for Advancing Translational Sciences (NCATS), 2012).
# Out of some 2,400 compounds screened, about 40 (2%) were called active. Inconclusive results (about 1%) are left out.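 Rule for the calls: active = inhibition at or above 60%; inconclusive = inhibition from 0% up to below 60%; inactive = no inhibition observed.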 Shown is part of a subset that was picked to be rich in actives.
# Test: qHTS Assay for Small Molecule Inhibitors of Mitochondrial Division or Activators of Mitochondrial Fusion: Hit Validation in Malachite Green Assay;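 for inhibition: plate controls were DMSO wells with GTPase for no effect and protein-free buffer wells for full effect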
# Conditions: purified GTPase, malachite green phosphate release, A650; stronger effect = higher value
# From the text: The budding yeast S. cerevisiae is a powerful system to study mitochondrial fusion. Unlike other organisms, yeast cells without functional mitochondrial DNA (mtDNA) can be propagated and studied as long as they maintain a mitochondrial compartment and are provided with a fermentable carbon source. When mitochondrial fusion is blocked in yeast, mitochondrial tubules rapidly fragment and division continues unopposed. Under conditions where fusion is compromised in mammalian cells, nearly identical changes in mitochondrial structure have been observed. Thus, these findings indicate that steady state mitochondrial structure in cells is a characteristic and specific indicator of fusion activity. Mounting evidence has pointed to a connection between mitochondrial dynamics and apoptosis in mammalian cells. These studies indicate that in mammalian cells mitochondrial dynamics are more integrated into cellular processes than in yeast cells and have evolved not only to distribute the organelle but also to aid in the regulation of cellular homeostasis. Mitochondrial fusion proteins attenuate apoptosis by inhibiting the release of cytochrome c from mitochondria, in part by controlling cristae structures. Thus, small molecules that inhibit mitochondrial fusion may promote apoptosis and potentially act as novel chemotherapeutics and stimulation of apoptosis has become an attractive target of anti-cancer therapies. To identify inhibitors of mitochondrial division, we exploit the growth phenotypes of mitochondrial fusion-defective mutants. The temperature sensitive fusion alleles, such as fzo1-1 and mgm1-5, cause mitochondrial membranes to fragment in cells under non-permissive conditions and cells lose mtDNA, and are unable to grow in the presence of non-fermentable carbon source glycerol. Inhibiting mitochondrial division rescues growth. The hits were tested by the assay provider in a malachite green assay. NIH Chemical Genomics Center [NCGC] NIH Molecular Libraries Probe Production Centers Network [MLPCN] MLPCN Grant: MH081279 Assay Submitter (PI): Jodi M. Nunnari
# Malachite Green Reagent Malachite Green carbinol base- Aldrich 229105 Ammonium molybdate - Sigma A7302 For 100 mL Malachite Green reagent in 1N HCl 16 mL conc. HCL + 32 mL H20 = 48 mL 4N HCl 34 mg malachite green base into 40 mL 1N HCl (10 mL 4N HCl + 30 mL H20) 1 g ammonium molybdate in 15 mL 4N HCl Mix Solutions together. Bring up to […] with H2O. Filter using a 0.2 um tissue culture filter unit (has plastic bottle attached) store at 4 masculine C. (Avoid Glassware/Plastics washed in detergent. Mix solutions in 50 mL conical vials.) For 20 uL reaction volume 1.0 uL Test Drug or DMSO: Added first to each well […]: 25 mM Hepes/Pipes pH 7.0 (H/P) 2.0 uL: 50 mM MgCl2 (final 5mM) 2.32 uL: 1 M NaCl (with contributing protein salt, Final = 150mM) 13.4 uL per reaction. Can be mixed in larger volume (Mini Master Mix) 1.6 uL: Protein 7.5 uM or Protein Freezing Buffer. (Final = 0.6uM) After Protein Added to mini Master Mix, 15ul Total Master Mix added to each well with drug. 4 uL: 500 uM GTP (Final = 100uM), Dilute with 25 mM H/P, store on ice. 20 uL Total Volume Make Master Mix: (Calculate desired reactions and add a few for multi-channel pipetting volume). Multiply the number of desired reactions by 13.4 uL for total Mini Master volume. Multiply the number of desired reactions by 1.6 uL for total Protein volume. Mix, and keep on ice until added to wells. Add 15 uL of Master Mix to each reaction well, incubate with drug for 10 min. For Positive (No Drug) controls add 15 uL Master Mix to wells with only 1 uL DMSO. Make PFB (Protein Freezing Buffer) (no Protein) Master Mix. Multiply the number of desired reactions by 13.4 uL for total Mini Master volume. Multiply the number of desired reactions by 1.6 uL for total PFB volume. Mix, and keep on ice until added to wells Add 10 uL of PFBMaster Mix to each Phosphate Standards well, and 15 uL to each negative control well with DMSO. […]
row,SMILES,inhibition
1,CCCc1ccc(-c2csc(NC(=O)C3=COCCO3)n2)cc1,inactive
2,CC(Oc1cccc(Cl)c1)C(=O)Nc1nc(-c2ccccn2)cs1 (stereo unspecified),68.3% (active)
3,O=C(c1cn(-c2ccccc2)nc1-c1cccs1)N1CCN(c2ccccn2)CC1,inactive
4,Oc1c(I)cc(Cl)c2cccnc12,66.8% (active)
5,CC1CCc2[nH]c3ccc(C(=O)N4CCCC(C(F)(F)F)C4)cc3c2C1 (stereo unspecified),inactive
6,Cc1cc2nc3s/c(=C/c4ccc(-c5ccccc5C(=O)O)o4)c(=O)n3c2cc1C,66.8% (active)
7,Cc1ccc(C)c(N2CCN(C(=O)CCCn3c(=O)c4cccn4c4cccnc43)CC2)c1,inactive
8,CC(CCc1ccccc1)NC(=O)/C=C/c1ccc(F)cc1 (stereo unspecified),inactive
9,CC(CNc1nc2ccccc2n2cnnc12)c1ccccc1 (stereo unspecified),inactive
10,O=c1[nH]c(C2CC2)nc2sc3c(c12)CCCC3,inactive
11,Cc1ccc(C(=O)c2c(NC(=O)c3ccccc3C)sc(C)c2C)cc1,inactive
12,CC(C)c1nnc(NC(=O)C2c3ccccc3Oc3ccccc32)s1,93.8% (active)
13,O=C(O)c1ccccc1CSc1nc2ccccc2n1Cc1ccccc1C(=O)O,inactive
14,COc1cccc(C(Nc2ccccn2)c2c(NC(=O)c3ccco3)sc(C)c2C)c1 (stereo unspecified),inactive
15,COCCCNc1nc2ccccc2nc1NS(=O)(=O)c1cccc(Cl)c1,inactive
16,O=S(=O)(Nc1cccc2c1CCCC2)c1ccc(Cl)cc1,inactive
17,O=C(/C=C/c1cccs1)N1CCC2(CC1)Oc1ccc(Cl)cc1C(=O)C21CC(c2cccnc2)=NO1 (stereo unspecified),inactive
18,C#CCOc1ccc(/C=C2\SC(=S)N(Cc3cccnc3)C2=O)cc1,inactive
19,CNC(=O)c1ccsc1NC(=O)C1CCN(S(=O)(=O)c2ccc(Cl)s2)CC1,inactive
20,COc1ccc(-c2cc(C(=O)OC(C)C(=O)Nc3c(C)n(C)n(-c4ccccc4)c3=O)c3ccccc3n2)cc1 (stereo unspecified),inactive
21,O=c1c2cc(N3CCOCC3)ccc2[nH]c(=S)n1CCc1ccccc1,inactive
22,CCCCNC(=O)N1CCN(C(c2ccccc2)c2ccccc2)CC1,inactive

row,SMILES,inhibition
1,COc1ccc(C(=O)Nc2cc3c(cc2N2CCCCC2)n(C)c(=O)n3C)cc1OC,inactive
2,O=C(NCc1ccc2c(c1)OCO2)c1ccc(CSCc2ccc(Cl)cc2)o1,inactive
3,O=C(Nc1ccc(N2CCOCC2)c(S(=O)(=O)Nc2ccccc2Cl)c1)c1ccccc1,inactive
4,Cc1csc(NC(=O)C(C)Oc2ccc(Br)cc2)n1 (stereo unspecified),inactive
5,COc1ccc(Br)cc1/C=C/C(=O)Nc1ccc(C)cc1,inactive
6,Fc1cccc(CNc2ncnc3ccc(-c4ccc5c(c4)OCO5)cc23)c1,inactive
7,Cc1cccc(C(=O)N(Cc2nc3ccccc3c(=O)[nH]2)C2CCCCC2)c1,inactive
8,CCN(CC)C(=O)CSc1nc2cc3c(cc2c(=O)n1CCCCCC(=O)NCc1ccc(OC)cc1)OCO3,inactive
9,C[C@@]12C(=O)N(Cc3ccccc3)CC(=O)N1[C@H]1c3cc(Cl)ccc3OC[C@@H]1[C@@H]2c1ccccc1,inactive
10,COc1ccc(/C=C/C(=O)N2CCCc3ccccc32)c(OC)c1,inactive
11,O=C(CN1CCN(c2ccccn2)CC1)Nc1ccccc1,inactive
12,CCOc1ccc2nc(NC(=O)Nc3cccs3)sc2c1,inactive
13,O=C(N/N=C/c1cn(-c2cccs2)nc1-c1ccccc1)c1ccccc1Cl,inactive
14,O=C1/C(=C\c2ccc(O)c(O)c2)SC(=S)N1Cc1ccccc1,94.2% (active)
15,COc1ccc(-c2nn(-c3ccccc3)cc2/C=N/Nc2ccc3ccccc3n2)cc1OC,inactive
16,CCNc1ccc(Br)cc(C(=O)/C=C/c2ccc(Cl)cc2)c1=O,100% (active)
17,Cc1cc2c(cc1C)CSC(c1ccccc1O)SC2,inactive
18,Cc1nc(CS(=O)(=O)c2ccccc2)cc(Sc2ccc(Cl)cc2Cl)n1,inactive
19,Cc1ccc(N=C2NC(=O)/C(=C\c3ccsc3)S2)c(C)c1,inactive
20,COc1ccc(-c2ccc(-c3nc4ccc(C)cn4c3NC3CCCCC3)cc2OC)cc1,inactive
21,COc1cccc(C2=CC(=O)C[C@H](c3ccc(Cl)cc3)C2)c1,inactive
22,N#Cc1c(NC(=O)c2ccc(Cn3cc(Br)cn3)o2)sc2c1CCCCCC2,97.3% (active)

row,SMILES,inhibition
1,CCCCSc1nnc(-c2ccc(C)cc2)c2ccccc12,inactive
2,C=CCc1cc2c(oc(=O)c3ccccc32)c(C)c1O,inactive
3,O=C(COc1cc2oc(=O)cc(-c3ccccc3)c2cc1Cl)NCc1ccccn1,inactive
4,COc1cccc(C(=O)NC2CCN(C(=O)N3c4ccccc4Sc4ccccc43)CC2)c1,inactive
5,CCOC(=O)c1sc(NC(=O)C2=COCCO2)c(C#N)c1C,100% (active)
6,COc1cccc(COc2ccc3c(C)cc(=O)oc3c2)c1,inactive
7,Nc1c(-c2ccccc2)c(CSc2nc3ccccc3[nH]2)nn1-c1ccc(Cl)cc1,inactive
8,CCC(CC)C(=O)Nc1cc(C(=O)OC)ccc1C(=O)OC,inactive
9,O=C(Nc1cccc(-c2nnc(-c3ccccc3)o2)c1)c1ccc(Br)o1,inactive
10,CCC1CCc2c(sc(NC(=O)c3ccoc3C)c2C(N)=O)C1 (stereo unspecified),inactive
11,Cc1cc(-c2ccc(C)c(S(=O)(=O)NCc3ccc(Br)cc3)c2)on1,inactive
12,O=C(/C=C/c1ccco1)Nc1ccc2nn(-c3ccccc3)nc2c1,inactive
13,Cc1ccccc1N=C(NOCc1ccccc1)c1nonc1N,inactive
14,O=C(Nc1cc(-c2ccccc2)cs1)c1ccco1,inactive
15,Cc1ccc(C)c(/C=C/C(=O)c2ccccc(=O)c2O)c1,73.2% (active)
16,COc1ccc(C2=NOC(Cn3nc(C(=O)NCc4ccco4)cc3-c3ccccc3)C2)cc1 (stereo unspecified),inactive
17,O=C(COc1ccccc1-c1ccccc1)NCc1cccc(Cl)c1,inactive
18,COC(=O)c1cc2c(ccn2-c2ccc(F)cc2)n1Cc1ccc(OC(C)=O)cc1,inactive
19,c1ccc(NCc2nc3ccccc3n2CCOc2ccccc2)cc1,inactive
20,O=C(c1cc(COc2cccc3cnccc23)on1)N1CCC(c2ccccc2Cl)C1 (stereo unspecified),inactive
21,Cn1c(=O)c2c(nc(Oc3ccccc3Cl)n2C)n(C)c1=O,inactive
22,CCOC(=O)c1c(CN2CCN(c3ccccc3)CC2)oc2ccc(O)cc12,inactive
